OPRM1-OPRD1 ag = OPRM1-OPRD1 heterodimerization agonism; cells, luminescence; activation, % at 9.3 µM; 0.3% of 340,000 active; AID 504326; in the data active = activation above about 18%;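 also: 0% = vehicle-treated cells and 100% = reference agonist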
HTR5A ag ctr = HTR5A agonism, opioid heterodimer counter-screen; P47898; HTR5A agonist assay, luminescence, cell-based; activation, % at 9.3 µM; 0.61% of 340,000 active; AID 504692; in the data active = activation mostly above about 9.5%, no sharp cut-off; inactive = mostly below about 7.6%;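 also: 0% = cells with vehicle only and 100% = reference agonist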
MOR-DOR inv ag-1 = inverse agonist of human OPRM1-OPRD1 heterodimerization; P35372+P41143; cell-based MOR-DOR heterodimer luminescence, inverse agonism; inhibition, % at 9.3 µM; 0.21% of 340,000 active; in the data active = inhibition above about 22%, passing the limit was not always enough;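 also: 0% = cells with DMSO and 100% = wells without cells with DMSO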
HTR5A inv ctr = counter-screen for OPRM1-OPRD1 inverse agonists: human HTR5A inverse agonism; P47898; HTR5A cell line, luminescence; inhibition, % at 9.3 µM; 0.083% of 340,000 active; AID 504634; in the data active = inhibition mostly above about 23%, no sharp cut-off; inactive = mostly below about 18%;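 also: 0% = cells with DMSO and 100% = no-cell wells with DMSO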
MOR-DOR inv ag-2 = inverse agonist of OPRM1-OPRD1 heterodimerization in HTR5A counter-screen; 190 tested, under 10 active; U2OS counter-screen cells, complementation luminescence; shares compounds with HTR5A inv ctr; inhibition, % at 9.3 µM;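 also: 0% = cells with DMSO and 100% = wells without cells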
HTR5A inv confrm = confirmation of human HTR5A inverse agonists; HTR5A-expressing cells, inverse agonism, luminescence; inhibition, % at 9.3 µM; 190 tested, under 10 active; shares compounds with HTR5A inv ctr; AID 504916;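 also: 0% = cells with DMSO and 100% = no cells with DMSO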
* hit, by the source's call; i = inactive; nt = not tested or not shown. Compounds with a hit are over-represented: about 1.1% of the library has one in this group of screens. Unless noted, no rule for the calls is given here.

SMILES	OPRM1-OPRD1 ag	HTR5A ag ctr	MOR-DOR inv ag-1	HTR5A inv ctr	MOR-DOR inv ag-2	HTR5A inv confrm
COc1ccc(C(=O)Nc2ccccc2[N+](=O)[O-])cc1S(=O)(=O)N1CCOCC1	-4	-4	12	10	nt	nt
COc1ccccc1C(CC(=O)Nc1ccc(Cl)cc1)c1ccc(OC(C)C)cc1 (configuration not stated)	1	3	-9	-6	nt	nt
Cc1onc(-c2ccccc2)c1C(=O)Nc1nnc(N2CCCCCC2)s1	-5	-8	28	25*	-6	2
COc1ccc(CN(C(C)=O)c2ccccc2C(=O)O)cc1	-1	-2	4	6	nt	nt
COc1cc(C(CCN2CCOCC2)c2c(OC)cc(OC)c3c(-c4ccccc4)cc(=O)oc23)cc(OC)c1OC (configuration not stated)	0	-5	1	17*	-7	2
CCN(CC)c1ccc2nc3ccccc3[n+](CC)c2c1	-3	-9	14	34*	-279	-4
C=C1C(=O)OC2C1CCC(C)C1C=CC(=O)C12C (configuration not stated)	1	-2	-6	7	nt	nt
CCN(CC)c1ccc2nc3ccc(N)cc3[n+](-c3ccccc3)c2c1	-3	-14	15	36*	-4	37
CC(=O)c1ccc(OCc2ccccc2)c(C)c1O	7	-10	-41	28*	-47	-1
CCOc1cccc(NCc2cc3c(C(C)(C)C)nn(-c4ccccc4)c3[nH]c2=O)c1	1	6	-4	-16	nt	nt
CC(C)Cn1c(N)c(S(=O)(=O)c2cccs2)c2nc3ccccc3nc21	-3	-8	17	38*	-52	0
COc1cc(/C=C2\SC(=S)N(NC(=O)c3cccnc3)C2=O)ccc1O	-5	-7	24	22*	-397	-22
CCc1nnc(NS(=O)(=O)c2ccc(NS(=O)(=O)c3ccccc3[N+](=O)[O-])cc2)s1	-2	0	8	-1	nt	nt
COCC(C)n1c(C)cc(C(=O)COC(=O)C2=NN(c3ccccc3)C(=O)CC2)c1C (configuration not stated)	-3	-1	12	3	nt	nt
Cc1cc(C)n2nc(C(=O)OCC(=O)Nc3ccc(C)c(S(=O)(=O)N4CCOCC4)c3)nc2n1	-1	-7	3	28*	-6	-19
CCC(CC)NC(=O)c1cc(S(=O)(=O)N2CCCCC2)ccc1N1CCOCC1	-3	-5	11	12	nt	nt
CCOc1ccc(S(=O)(=O)n2ccc(C)n2)cc1	-2	-7	11	26*	22	-6
O=C1/C(=C\c2ccc(O)c(O)c2)SC(=S)N1Cc1ccccc1	0	-8	1	30*	-9	27
COc1cc(NC(=S)N2CCN(S(=O)(=O)c3ccccc3)CC2)cc(OC)c1	-1	1	5	-11	nt	nt
O=C(Nc1nnc(-c2ccccc2)o1)c1nc2ccccc2s1	-2	-15	11	41*	i	1
CCS(=O)(=O)N1Cc2ccccc2CC1C(=O)Nc1cccc(OC)c1 (configuration not stated)	-3	0	13	0	nt	nt
COc1ccc(Nc2nc(OC)nc(OC)n2)cc1	-4	-3	18	12	nt	nt
Cc1nonc1CN(C)C(=O)c1cc(COc2ccc(F)cc2Cl)on1	0	2	1	41*	-84	18
N=C1C=CC(=C(c2ccc(N)cc2)c2ccc(N)cc2)C=C1	1	-8	-4	31*	-83	-1
C=CC[n+]1c(-c2ccc(Cl)cc2Cl)csc1Nc1c(C)n(C)n(-c2ccccc2)c1=O	-7	-7	31	36*	-11	-8
SMILES	OPRM1-OPRD1 ag	HTR5A ag ctr	MOR-DOR inv ag-1	HTR5A inv ctr	MOR-DOR inv ag-2	HTR5A inv confrm
O=C(O)c1ccc2nc(-c3ccco3)c(-c3ccco3)nc2c1	4	0	-19	6	nt	nt
CCOc1cc(/C=C2\CCC/C(=C\c3cc(Cl)c(O)c(OCC)c3)C2=O)cc(Cl)c1O	-3	-21	13	46*	i	-20
O=C1/C(=C/c2ccccc2)N=C(N2CCOCC2)N1c1cccc(Cl)c1	-1	2	7	33*	-24	4
CCOC(=O)c1c(NC(=O)c2ccc(N3C(=O)[C@@H]4[C@H](C3=O)[C@H]3C=C[C@@H]4C3)cc2)sc2c1CCCC2	0	0	4	1	nt	nt
COCCN(C(=O)COC(=O)c1cc(C)oc1C)c1c(N)n(Cc2ccccc2)c(=O)[nH]c1=O	-1	-26	3	65*	-8	-16
O=C(C[n+]1ccccc1)N/N=C/c1cc(Br)cc(Br)c1O	-6	-12	25	41*	5	34
CCn1cc(S(=O)(=O)Nc2cc(C)ccc2F)cn1	-1	1	7	15	nt	nt
Oc1cccc2ccc(/C=C/c3ccccc3Cl)nc12	-2	-17	9	62*	-13	47*
Cc1ccc(C(=O)CNc2ccccc2C)cc1	-7	0	37	-12	nt	nt
CN(C)CCOc1ccc(-c2c(-c3ccsc3)sc3ccccc23)cc1	5	9	-28	-28	nt	nt
O=C(CSc1nccn1Cc1ccco1)Nc1ccccc1C(F)(F)F	-4	1	21	20	nt	nt
CC(C)C[C@@H](CO)N(Cc1ccccc1)S(=O)(=O)N(Cc1ccccc1)[C@H](CO)CC(C)C	9	3	-53	-10	nt	nt
COCCCNC(=O)c1ccc2c(=O)n(Cc3ccc4c(c3)OCO4)c(=S)[nH]c2c1	-1	3	4	57*	-3	-13
COc1ccc(S(=O)(=O)Nc2cccc3c2O[C@H](CN(C)S(=O)(=O)c2ccc(F)cc2)[C@H](C)CN([C@H](C)CO)C3=O)cc1	-1	-1	5	39*	-11	12
Cc1occc1-c1nnc(SCC(=O)Nc2ccccc2)n1C	-2	-2	8	-4	nt	nt
COc1ccccc1NC(=O)CSc1n[nH]c(-c2ccccn2)n1	-1	-15	4	39*	-63	-2
COc1cc(/C=C2/SC(=S)N(Cc3ccccc3)C2=O)ccc1O	-2	-8	11	30*	-43	36
COc1ccc(OCC(=O)NNC(=O)c2cc3ccccc3o2)cc1	-2	2	9	39*	-24	7
CCN(CC(=O)Nc1c(F)cccc1F)C(=O)C1CC1C (configuration not stated)	-1	3	8	10	nt	nt
N#CCCN=C(NS(=O)(=O)c1ccccc1)c1ccccc1	0	-8	1	22*	-13	-18
COc1cc(/C=C2\SC(=S)N(NC(=O)c3ccccc3OC)C2=O)ccc1O	-6	-9	28	33*	-14	32
O=C(Cc1ccccc1)NCc1ccc2c(c1)OCO2	-1	-2	7	13	nt	nt
O=C1C=C(/C=C/c2ccccc2)C[C@@H](c2ccc3c(c2)OCO3)C1	-1	-2	4	-7	nt	nt

Compound activity deposited in PubChem by The Scripps Research Institute Molecular Screening Center.
